Source: PubChem BioAssay AID1984 (Sanford-Burnham Center for Chemical Genomics, 2009)
Screen size: about 290,000 compounds; about 35 (0.01%) were called active.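 The calls were made as follows: active = EGFP signal decrease of at least 30% at 10 µM or well 3 SD below plate mean, unless failing retest; inactive = the rest, including hits failing retest or dose response.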 For the sample, actives were picked, then their nearest neighbours and some compounds at random.

biological target: p/CIP-EGFP fusion (nuclear receptor coactivator 3, mouse) (UniProt Q05BA5); test: compounds lowering mouse p/CIP (NCOA3) protein levels – fluorescence, F442A cells, EGFP fusion, primary screen (AID 1984); conditions: 16 h, at 10 µM, stronger effect = higher value
Sequence (Q05BA5 1-1403): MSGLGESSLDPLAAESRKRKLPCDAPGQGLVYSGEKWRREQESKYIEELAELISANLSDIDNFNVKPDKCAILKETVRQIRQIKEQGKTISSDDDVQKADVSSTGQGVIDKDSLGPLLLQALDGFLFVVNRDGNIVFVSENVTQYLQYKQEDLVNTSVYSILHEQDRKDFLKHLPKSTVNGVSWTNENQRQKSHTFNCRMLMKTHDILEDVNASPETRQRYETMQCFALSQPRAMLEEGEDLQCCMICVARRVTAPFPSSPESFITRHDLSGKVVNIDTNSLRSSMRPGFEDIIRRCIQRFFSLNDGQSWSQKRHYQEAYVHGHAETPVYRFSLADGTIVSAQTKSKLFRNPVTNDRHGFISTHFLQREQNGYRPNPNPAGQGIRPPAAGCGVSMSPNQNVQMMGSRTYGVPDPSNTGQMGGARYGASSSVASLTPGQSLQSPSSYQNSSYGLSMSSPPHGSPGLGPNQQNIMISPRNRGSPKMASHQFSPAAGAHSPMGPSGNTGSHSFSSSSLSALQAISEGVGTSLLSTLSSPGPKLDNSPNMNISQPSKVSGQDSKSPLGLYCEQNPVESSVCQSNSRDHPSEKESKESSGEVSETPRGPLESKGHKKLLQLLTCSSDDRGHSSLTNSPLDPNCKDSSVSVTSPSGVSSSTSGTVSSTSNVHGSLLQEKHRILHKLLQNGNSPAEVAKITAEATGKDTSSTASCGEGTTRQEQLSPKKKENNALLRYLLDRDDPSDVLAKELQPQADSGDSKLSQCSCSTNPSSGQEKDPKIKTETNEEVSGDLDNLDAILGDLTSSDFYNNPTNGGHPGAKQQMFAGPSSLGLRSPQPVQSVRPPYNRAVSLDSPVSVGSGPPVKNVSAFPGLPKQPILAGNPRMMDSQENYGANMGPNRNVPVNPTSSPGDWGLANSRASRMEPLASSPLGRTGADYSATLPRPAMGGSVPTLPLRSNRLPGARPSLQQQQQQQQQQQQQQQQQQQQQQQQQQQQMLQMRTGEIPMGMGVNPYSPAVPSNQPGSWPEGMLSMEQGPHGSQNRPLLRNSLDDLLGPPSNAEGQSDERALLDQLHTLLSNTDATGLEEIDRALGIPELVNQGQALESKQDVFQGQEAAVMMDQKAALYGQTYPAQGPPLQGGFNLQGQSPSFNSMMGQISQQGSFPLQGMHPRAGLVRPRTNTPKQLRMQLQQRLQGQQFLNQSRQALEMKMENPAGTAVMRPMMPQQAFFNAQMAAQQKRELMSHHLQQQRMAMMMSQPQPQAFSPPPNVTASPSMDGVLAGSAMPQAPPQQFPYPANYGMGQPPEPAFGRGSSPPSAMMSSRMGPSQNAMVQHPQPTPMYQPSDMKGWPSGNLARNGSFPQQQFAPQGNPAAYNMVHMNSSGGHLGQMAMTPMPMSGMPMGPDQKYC

Decrease of EGFP signal, inactive:
CC(NCCc1ccc(S(N)(=O)=O)cc1)C(=O)NCc1ccccc1 (configuration not stated) -40%
O=S(=O)(NC1CC2CCC1C2)c1ccc(Cl)cc1 (configuration not stated) -15.4%
COc1ccccc1NC(=S)N1CCN(c2ccc(F)cc2)CC1 -2%
CCCOc1ccc(Cc2c(O)nc(N)[nH]c2=O)cc1C -10.4%
CC1(C)CCSC(/C=C/c2ccccc2)=N1 -5.5%
CSc1ccc(/C=C/C(=O)NC23CC4CC(CC(C4)C2)C3)cc1 0.4%
COCc1c(C(=O)N/N=C(\C)c2ccncc2)nnn1-c1nonc1N 1.8%
O=S(=O)([N-]c1nc2ccccc2nc1-[n+]1ccc(Cc2ccccc2)cc1)c1ccc(Br)s1 -27.8%
CCCc1cc(C(=O)N2CCCC(CO)(CCCc3ccccc3)C2)n(C)n1 (configuration not stated) -7.2%
COc1ccc2[nH]c(C(=O)N/N=C/c3cc(OC)c(OC)c(OC)c3)cc2c1 -8.7%
Cc1ccc(NS(=O)(=O)c2cc3c(cc2C)NC(=O)CO3)cc1 -4.5%
CCOCCc1nn2c(=O)cc(CSCC(=O)Nc3cccc(C)c3C)nc2s1 4.4%
COc1ccc(N2CCC(N3CCN(C)C(CCO)C3)CC2)cc1 (configuration not stated) 13.5%
O=C(NCc1ccccc1)C(c1cccnc1)N(C(=O)c1csnn1)c1ccc(F)cc1 (configuration not stated) -5.9%
Cc1cc2c(=O)n(CC(=O)NCC(=O)Nc3ccc(C(C)C)cc3)cnc2s1 3.7%
COC(=O)c1sc(-c2ccc(C(C)(C)C)cc2)cc1NC(=O)/C=C/C(=O)O -12.7%
O=C(O)/C=C/C(=O)NNc1ccc([N+](=O)[O-])cc1 -13%
Nc1nc(Nc2ccccc2F)nc(NC2CCCCC2)c1[N+](=O)[O-] -4.1%
COc1ccc(CN2CCN(Cc3ccc(OC)c(OC)c3OC)CC2)cc1 -4.7%
C=CCSc1nnc(N2C(=O)C(O)=C(C(=O)c3ccco3)C2c2ccc(F)cc2)s1 (configuration not stated) -15.4%
Cc1ccc(CNC(=O)CCC(=O)N2CC(C)Sc3ccccc32)cc1 (configuration not stated) -1.6%
CC(C)CC(O)C1CCN(C(=O)CCc2nnc(-c3ccc4c(c3)OCO4)o2)CC1 (configuration not stated) -14.9%
O=C(c1ccc2nc(N3CCOCC3)sc2c1)N1CCN(c2ccc(Cl)cc2)CC1 -11.7%
COc1ccc(C(C(=O)NCC2CCCO2)N(C(=O)Cn2nnc3ccccc32)c2ccc(NC(C)=O)cc2)cc1OC (configuration not stated) -4.9%
O=C(c1cc(COc2ccc(F)cc2F)on1)N1CCOCC1 -0.2%
O=C(NCc1ccco1)/C(=C/c1cccc([N+](=O)[O-])c1)NC(=O)c1ccco1 1%
Cc1ccccc1N1CCN(C2CCCN(C(=O)c3ocnc3C)C2)CC1 (configuration not stated) -18.6%
COc1cc(/C=N/NC(=O)c2cccnc2)ccc1OC(=O)c1cccc(Br)c1 -4.4%
CS(=O)(=O)N(CC(=O)Nc1ccc(F)cc1)C1CCCCC1 -0.5%
CC(C)CNC(=O)COC(=O)c1ccccc1OCC(=O)Nc1ccc(Br)cc1 -13.9%
Cc1c(C(=O)NCCN(C)C)oc2ccc(S(=O)(=O)N3CCCC3)cc12 -12.5%
O=C(Nc1ccc(C(=O)O)cc1)/C(=C\c1ccccc1)NC(=O)c1ccc(Br)cc1 -17.7%
Cc1c(Cl)c([N+](=O)[O-])nn1CC(=O)NCCCN1CCOCC1 5.3%
COc1cc(/C=C2\C(=N)N3N=C(CC(=O)N4CCOCC4)SC3=NC2=O)cc(OC)c1OC -17%
O=C(NC(=S)Nc1ccc2oc(=O)ccc2c1)c1ccc(-c2cccc(Cl)c2Cl)o1 -4.3%
CN(C)CCN(Cc1ccccc1)S(=O)(=O)c1csc(C(N)=O)c1 15.1%
COC(=O)C1CCCCN1C(=O)c1ccc(OC2CCN(C(C)=O)CC2)c(OC)c1 (configuration not stated) 0.9%
O=C(Cc1ccccc1Cl)N1CCOCC1 -2.9%
Cc1c2cnn(CC(=O)NCCCN3CC(C)CC(C)C3)c(=O)c2c(C)n1Cc1ccc(Cl)cc1 (configuration not stated) 0.5%
CCCC[C@H]1COCCS(=O)(=O)N1Cc1cccc(Cl)c1 -5.5%
O=C1COc2ccc(S(=O)(=O)NCCc3ccc(Cl)cc3)cc2N1 8.8%
Cc1cc(NC(=O)c2ccco2)c(=O)n(Cc2c(F)cccc2Cl)c1 -5.8%
Cc1cc(S(=O)(=O)Nc2ccc(C(=O)NCC(c3ccco3)N3CCCC3)cc2)ccc1F (configuration not stated) -3%
COc1ccc(CCNc2ncnc3c2nnn3Cc2ccccc2)cc1 -4%
COc1ccc(Cc2nnc(N/N=C/c3ccccc3O)[nH]c2=O)cc1OC -4%
O=C(NNC1=C(C(=O)C(F)(F)F)CCC1)c1ccncc1 -15.9%
Cc1ccnc(N2C(=O)c3ccc([N+](=O)[O-])cc3C2=O)c1 -1.5%
COc1ccc2c(C(=O)c3ccc(C)cc3)n(CCC(N)=O)[n+]([O-])c2c1 -5.8%
CC(C)C(C(=O)NCc1ccco1)N(CC1CCCO1)C(=O)CNS(=O)(=O)c1ccc(F)cc1 (configuration not stated) -1.5%
Cc1cccc(NC(=O)NC2(C)CCS(=O)(=O)C2)c1 (configuration not stated) -6.6%
O=C(O)C1CCCN1S(=O)(=O)c1ccc(Br)cc1 (configuration not stated) -0.2%
Cc1ccc(C)c(N2CCN(S(=O)(=O)c3c(C)[nH]c(C)c3C(=O)N3CCCC3)CC2)c1 3.6%
O=C(NCc1ccncc1)C1CCCN(S(=O)(=O)c2ccc(Br)cc2)C1 (configuration not stated) -8.8%
COc1ccc(NS(=O)(=O)c2cccc3nsnc23)cc1Cl -11.8%
COc1ccc(C(=O)C2CCCN(C(=O)c3cc4nc(C)cc(C)n4n3)C2)cc1F (configuration not stated) -9.2%
CCn1c(SCC(=O)NC2CC2)nnc1-c1ccccn1 0.1%
Cc1nc2cc(C(F)(F)F)ccc2n1CCNc1nc(-c2cc(Cl)c(N)c(Cl)c2)cs1 -2.4%
